Our source for the outcome values is PubChem BioAssay (NCATS).

Structures are written as SMILES. Activity calls are given as the source filed them. Calls come from the whole dose curve; as a rule, active = well fitted curve in the direction sought with a large enough effect; inconclusive = small, poorly fitted or top-dose-only effect, or another doubt; inactive = no such curve, though single readings can be large or run the other way.

The experiment deals with Guanine nucleotide-binding protein G(i) subunit alpha-1 (Homo sapiens) (UniProt P63096). Put plainly: qHTS Assay for Inhibitors of RGS12 GoLoco Motif Activity (Green Fluorophore) (AID 879).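 Note: negative values mean loss of peptide binding seen as reduced polarization.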 Conditions: Galphai1/FITC-RGS12 GoLoco peptide, fluorescence polarization; series mostly up to 57.1 µM. An excerpt: Assay Overview: NIH Molecular Libraries Screening Centers Network [MLSCN] NIH Chemical Genomics Center [NCGC] MLSCN Grant: NS053754-01 Assay Provider: Siderovski, David P, University of North Carolina at Chapel Hill G-protein-coupled receptors (GPCRs) are major targets for drug discovery. The regulator of G-protein signaling (RGS)-protein family has important roles in GPCR signal transduction. RGS proteins contain a conserved RGS-box, which is often accompanied by other signaling regulatory elements. RGS proteins accelerate the deactivation of G proteins to reduce GPCR signaling; however, some also have an effector function and transmit signals. Combining GPCR agonists with RGS inhibitors should potentiate responses, and could markedly increase the agonist's regional specificity. The diversity of RGS proteins with highly localized and dynamically regulated distributions in brain makes them attractive targets for pharmacotherapy of central nervous system disorders. […] A complex of Gai1 and fluorescently labeled G-alpha-binding peptide (the "GoLoco motif") derived from RGS12 is incubated with library members. Inhibitors of the binding are detected by a decrease in the fluorescence polarization (FP) of the fluorophore. Protein was supplied by Prof. David Siderovski, University of North Carolina at Chapel Hill.
Sequence of Guanine nucleotide-binding protein G(i) subunit alpha-1 (Homo sapiens) (P63096 whole entry, looked up): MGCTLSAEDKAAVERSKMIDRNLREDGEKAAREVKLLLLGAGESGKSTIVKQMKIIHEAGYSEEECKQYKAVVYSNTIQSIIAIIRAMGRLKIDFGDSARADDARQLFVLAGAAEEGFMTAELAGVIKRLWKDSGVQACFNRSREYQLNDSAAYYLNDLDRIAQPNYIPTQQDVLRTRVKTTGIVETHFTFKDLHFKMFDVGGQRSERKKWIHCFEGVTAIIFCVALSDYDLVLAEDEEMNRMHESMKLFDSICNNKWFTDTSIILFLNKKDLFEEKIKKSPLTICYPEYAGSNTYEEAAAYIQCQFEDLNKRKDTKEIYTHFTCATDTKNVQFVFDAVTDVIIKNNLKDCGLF
Assay Protocol: Reagents/Controls: Assay Buffer: 10 mM Tris-HCl, 150 mM NaCl, 0.1 mM GDP (prepared fresh), and 0.05% NP40 at pH 7.5. […] 10 nM FITC labeled peptide/50 nM protein in columns 1, 2, 5 - 48. Titration of unlabeled peptide control ([H][…][NH2], custom synthesized and HPLC-purified by Tufts University Core Facility) from 10 mM, then 1:2 dilution, 16-point in duplicate, pin-transferred to column 2, rows 1 to 32. Column 1 is neutral. FITC-labeled RGS12-GoLoco peptide was custom-synthesized and HPLC-purified by Michael Berne of Tufts University Assay Steps. Four uL of reagents were dispensed to 1536-well Greiner black solid-bottom plates. Compounds and controls (23 nL) were transferred via Kalypsys PinTool. The plates were incubated for 10 min at room temperature, and then read on ViewLux (Perkin-Elmer) High-throughput CCD imager using FITC polarization filter sets for the fluorescein-labeled decapeptide probe.During dispense, reagent bottles were kept submerged into 4 deg C water bath and all liquid lines were covered with aluminum foil to minimize probe and protein degradation. All screening operations were performed on a Kalypsys robotic system (Kalypsys, Inc., San Diego, CA) containing one RX-130 and two RX-90 anthropomorphic robotic arms.
For orientation: In qHTS, concentration-response curves come from the screen itself.
Take `CN(C)C(=O)/N=N\C(=O)N(C)C`: the outcome was inactive. With `CSc1nc(N)c2ncn([C@@H]3O[C@@H](COP(=O)(O)OP(=O)(O)O)[C@@H](O)[C@H]3O)c2n1` the entry was “inactive”; with `N.N.N.N.N.N.N.N.N.N.N.N.N.N.O.O.[Ru].[Ru].[Ru]`, “inactive”. With `COc1ccc2c(c1)CCC1C2CC[C@]2(C)[C@H](NCCCCCCN3C(=O)C=CC3=O)CC[C@@H]12` (stereo not given in full) the entry was “inactive”. With `COc1cc([C@@H](O)CO)ccc1OS(=O)(=O)O` the entry was “inactive”; with `O=C1OC(=O)[C@@H]2[C@@H]1[C@@H]1CC[C@H]2O1`, “inactive”; with `Cc1ccccc1N1CCN(S(=O)(=O)C[C@@]23CC[C@H](C[C@H]2NC(=O)[C@@H](N)CCS(C)(=O)=O)C3(C)C)CC1`, “inactive”. For `COC(=O)[C@](C)(N)Cc1ccc(O)cc1`, the compound was called inactive. `CO/N=C(\C(=O)N[C@@H]1C(=O)N2C(C(=O)O)=C(CSc3nc(=O)c(O)nn3C)CS[C@@H]12)c1csc(N)n1`: the compound was classed as inactive.

Regarding `CNC(=O)[C@@H]1O[C@@H](n2cnc3c(N)ncnc32)[C@@H](O)[C@H]1O`, the outcome was inactive. For `CC(C)C[C@H]1C(=O)N2CCC[C@@H]2[C@]2(O)O[C@](NC(=O)[C@H]3C=C4c5cccc6[nH]c(Br)c(c56)C[C@H]4N(C)C3)(C(C)C)C(=O)N12`, the compound was classed as inactive.

On to `Nc1ncnc2c1nc(Sc1ccc(Cl)cc1)n2[C@@H]1O[C@H]2COP(=O)(O)O[C@@H]2[C@H]1O`, for which the compound was called inactive. As to `CC1(C)CCC(NC(=O)[C@H](N)CCC(=O)O)CC1`, the outcome was inactive.

As for `Nc1ncnc2c1nc(Br)n2[C@@H]1O[C@H]2COP(=O)(O)O[C@@H]2[C@H]1O`, the outcome was inactive. Turning to `CCCCC/C=C\C[C@H](O)/C=C\c1cccc(C[C@H](O)CCCCO)n1`, the compound was called inactive.

As for `OC[C@@H]1O[C@@H](n2cnc3c(NC4CCCCC4)ncnc32)[C@@H](O)[C@H]1O`, the outcome was inactive.

For the compound `C[C@@H](Cc1ccccc1)Nc1ncnc2c1ncn2[C@@H]1O[C@@H](CO)[C@H](O)[C@@H]1O`, the outcome was inactive. Consider `CCCCCCCCCCCCCCCC(=O)NC[C@@H](COP(=O)([O-])OCC[N+](C)(C)C)OCC`, for which the compound was classed as inactive. The result for `CN1[C@@H]2CC[C@H]1CC(NC(=O)c1nn(C)c3ccccc13)C2` (stereo not given in full) reads “inactive”; that for `NC(N)=N[C@H](CCC(=O)O)C(=O)O`, “inactive”; that for `COc1ccc(CCN(C)CCC[C@@](C#N)(c2cc(OC)c(OC)c(OC)c2)C(C)C)cc1OC`, “inactive”.

With `Cc1cn([C@H]2C[C@H](N=[N+]=[N-])[C@H](CO)O2)c(=O)[nH]c1=O`, the result was inactive. Consider `OC[C@@H]1NC[C@@H](O)[C@@H](O)[C@H]1O`, for which the call was inactive. As for `Cc1nnc(SCC2=C(C(=O)O)N3C(=O)[C@@H](NC(=O)Cn4cnnn4)[C@@H]3SC2)s1`, the call was inactive.

`C[C@@H](COc1ccc(/C=C\c2ccccc2)cc1)[N+](C)(C)C`: the result was inactive. The result for `Nc1nc(Cl)nc2c1ncn2[C@@H]1O[C@@H](CO)[C@@H](O)[C@H]1O` reads “inactive”. In the case of `CC(C)[C@H]1C(=O)C(C(N)=O)=C(O)[C@]2(O)C(=O)C3=C(O)c4c(O)ccc(N(C)C)c4C[C@H]3C[C@@H]12`, the result was inactive. For `C#C[C@H](N)CCC(=O)O`, the call was inactive. With `Nc1nc2c(nc(Br)n2[C@@H]2O[C@H]3COP(=O)(O)O[C@@H]3[C@H]2O)c(=O)[nH]1`, the compound was classed as inactive. Turning to `CNc1ncnc2c1ncn2[C@H]1C[C@@H](OP(=O)(O)O)[C@H](COP(=O)(O)O)O1`, the outcome was inactive. In the case of `Nc1nc(SCc2ccc([N+](=O)[O-])cc2)c2ncn([C@@H]3O[C@@H](CO)[C@@H](O)[C@H]3O)c2n1`, the outcome was inactive. Regarding `Nc1ncnc2c1ncn2[C@@H]1CCCO1`, the outcome was inactive. With `CC(C)(C)c1onc(OCP(=O)(O)O)c1C[C@@H](N)C(=O)O` the entry was “inactive”.

Regarding `Nc1ncnc2c1ncn2[C@@H]1O[C@@H](C(=O)NC2CC2)[C@H](O)[C@@H]1O`, the compound was classed as inactive.

With `C=CCN1CCc2c(cc(O)c(O)c2Cl)[C@H](c2ccccc2)C1`, the outcome was inactive. `COc1cc([C@H](O)C(=O)O)ccc1O`: the compound was called inactive. On to `CNc1ncnc2c1ncn2[C@@H]1O[C@@H](CO)[C@H](O)[C@@H]1O`, for which the result was inactive. With `CNC(=O)[C@@H]1O[C@@H](n2cnc3c(NCc4ccc(N)cc4)ncnc32)[C@@H](O)[C@H]1O` the entry was “inactive”. For `C[C@@H]1C(=O)N(C)C(=O)c2nc[nH]c21`, the outcome was inactive. The result for `O=[N+]([O-])c1ccc(CSc2ncnc3c2ncn3[C@@H]2O[C@@H](CO)[C@@H](O)[C@H]2O)cc1` reads “inactive”.
